# Experimental data published in ChEMBL document CHEMBL5308504, “Tm Shift (DSF) assay results for EUbOPEN Chemogenomics Library” (2023).
# Several values for one entry are separate records, joined by “and”; a condition that tells them apart may be missing. Identical values can stand only once.
# Tests used:
# [1] = target: Bromodomain-containing protein 4 (Homo sapiens) (UniProt O60885); conditions: Compound concentration 20.0 uM, Protein concentration 2.0 uM, Result type QC Liability
# [2] = target: T1, Transcription intermediary factor 1-alpha (Homo sapiens) (UniProt O15164); conditions: Compound concentration 20.0 uM, Protein concentration 2.0 uM, Result type QC Liability
# T1 sequence (whole entry): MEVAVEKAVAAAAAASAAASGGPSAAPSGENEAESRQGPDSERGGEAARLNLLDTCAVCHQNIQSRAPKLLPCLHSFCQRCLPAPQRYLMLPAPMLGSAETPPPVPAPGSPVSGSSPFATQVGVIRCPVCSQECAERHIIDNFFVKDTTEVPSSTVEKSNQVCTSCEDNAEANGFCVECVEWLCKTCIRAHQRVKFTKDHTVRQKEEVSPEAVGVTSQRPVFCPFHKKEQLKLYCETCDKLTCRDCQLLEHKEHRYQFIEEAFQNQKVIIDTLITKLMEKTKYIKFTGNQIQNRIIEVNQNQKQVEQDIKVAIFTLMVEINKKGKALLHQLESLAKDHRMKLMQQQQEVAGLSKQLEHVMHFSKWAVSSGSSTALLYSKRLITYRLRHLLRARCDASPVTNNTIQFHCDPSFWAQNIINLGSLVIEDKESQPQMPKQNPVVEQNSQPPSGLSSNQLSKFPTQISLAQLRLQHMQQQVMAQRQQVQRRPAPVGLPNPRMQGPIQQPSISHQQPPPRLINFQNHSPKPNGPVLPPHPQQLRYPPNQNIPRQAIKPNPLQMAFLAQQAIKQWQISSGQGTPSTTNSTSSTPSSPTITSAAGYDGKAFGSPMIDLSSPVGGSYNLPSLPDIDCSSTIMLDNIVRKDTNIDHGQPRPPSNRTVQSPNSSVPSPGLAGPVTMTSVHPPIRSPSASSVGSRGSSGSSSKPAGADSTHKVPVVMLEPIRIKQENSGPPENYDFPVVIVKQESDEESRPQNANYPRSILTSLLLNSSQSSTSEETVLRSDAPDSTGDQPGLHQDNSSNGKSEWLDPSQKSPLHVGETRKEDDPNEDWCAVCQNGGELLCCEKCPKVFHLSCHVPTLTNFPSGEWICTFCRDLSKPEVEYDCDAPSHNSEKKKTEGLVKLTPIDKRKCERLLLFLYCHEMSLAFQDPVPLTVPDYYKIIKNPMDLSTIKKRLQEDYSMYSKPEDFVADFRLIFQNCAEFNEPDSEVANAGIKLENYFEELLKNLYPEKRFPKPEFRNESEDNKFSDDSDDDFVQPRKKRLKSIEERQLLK
SMILES,ΔTm [1],ΔTm [2]
CC(C)NC(=O)[C@H]1CCC[C@H]1Nc1nc(Nc2ccc(C(=O)N(C)C3CCN(C)CC3)cc2)ncc1Cl,-1.48 °C and -0.92 °C,0.3 °C and -2.89 °C
CN(C)C(=O)Cn1cc(-c2nc(C3(c4ccc(-c5cnc(N)nc5)cc4)CC3)no2)cn1,-1.16 °C,0.32 °C
O=C(Nc1ccc(Cl)c(-c2ccccn2)c1)c1cccc(COc2ccc(Br)cc2CNCCO)c1,-1.21 °C,-0.08 °C
CCS(=O)(=O)c1cc2cc(C[C@](O)(CC(C)(C)c3ccc(F)cc3C(N)=O)C(F)(F)F)[nH]c2cn1,-2.16 °C,0.37 °C
CC(=O)Nc1c(F)cc(C(=O)N[C@H]2CC[C@H](O)CC2)cc1O[C@@H](C)c1ccccc1,-1.18 °C,-0.63 °C
CCCCC/C=C/C=C1/C(=O)C=C[C@@H]1C/C=C\CCCC(=O)O,-4.89 °C,-1.14 °C
CN(C)C/C=C/C(=O)Nc1cc2c(Nc3ccc(F)c(Cl)c3)ncnc2cc1OC[C@@H]1CCCO1,-0.58 °C,-0.17 °C
COc1ccc(N(C(=O)Nc2c(C)cccc2C)c2cc(Nc3ccc(N4CCN(C)CC4)cc3)ncn2)c(OC)c1,2.62 °C,0.7 °C
Cc1c(N2CCCC2)nc2ccc(Br)cc2c1C(=O)NC[C@H](CCC(=O)O)c1ccccc1Cl,-0.88 °C and -3.16 °C,0.3 °C and -2.24 °C
Cc1nn(-c2ccccc2)c(Nc2ccccc2C(=O)O)c1-c1cc2nccnc2c(F)c1F,-1.68 °C,0.83 °C
Cc1cc2c(cc(C(=O)N[C@H](CO)c3ccc(S(=O)(=O)CC(=O)O)cc3)n2C)c(Cl)c1Cl,2.14 °C,-0.18 °C
Cn1c(C(=O)N[C@@H](CO)c2ccc(C(=O)O)cc2)cc2cc(Cl)ccc21,0.27 °C,0.31 °C
Cn1c(Nc2c(Cl)cccc2Cl)nc2ccc3nc[nH]c(=O)c3c21,-3.08 °C,-3.83 °C
Cc1nc2cccnc2n2c(-c3cc(C(C)(C)O)ncc3Cl)nnc12,-1.96 °C,-2.03 °C
C[C@@H]1C[C@H](C)CN(c2ncc(Cl)c(Nc3ccc4c(c3)cc(OC(C)(C)C(=O)O)c(=O)n4C)n2)C1,-0.93 °C,0.15 °C
CN(C)[C@H]1CCN(c2cc(C(F)(F)F)c(C#N)c(Nc3cccc(CCC(=O)O)c3)n2)C1,-0.8 °C,0.26 °C
NC(=O)c1ccccc1Nc1nc(-c2ccc(N3CCOCC3)cc2)cc2ncccc12,-2.32 °C,-2.3 °C
CCc1ccccc1C(=O)Nc1n[nH]c2c(C)c(F)c(C3C(C#N)=C(C)N(C)C(C)=C3C#N)cc12,-3.05 °C,-0.71 °C
CN1Cc2nccc(-c3cn(C)nc3-c3ccc(F)cc3)c2C1=O,-1.27 °C,-1.67 °C
O=C(O)c1ccnc(N2CC(O)(c3ccc(OCc4c(-c5c(Cl)cccc5Cl)noc4C4CC4)cc3Cl)C2)c1,-4.33 °C,-1.77 °C
CCC(=O)N[C@H]1CC[C@@H](C(=O)N(C)c2ccc(-c3nc4ccccc4o3)cc2)C1,0.09 °C,0.23 °C
C[S+](C)[O-],0 °C (2×) and -2.05 °C,0 °C (2×) and -2.19 °C
Cc1cc(C2CCCNC2)ccc1Nc1ncc(Br)c(NCc2cccc3c2C(C)(C)C(=O)N3)n1 (stereo unspecified),-4.96 °C,-2.52 °C
COc1ccc(-c2csc(NC(=O)[C@H]3CCCCN3S(=O)(=O)c3ccc(C)cc3)n2)cc1,3.35 °C,-0.04 °C
Cn1cc(-n2cnc3c(NCc4nc5cc(Cl)c(Cl)cc5[nH]4)nc(N4CCOCC4)nc32)cn1,0.71 °C,-0.85 °C

SMILES,ΔTm [1],ΔTm [2]
CC1(C)C[C@@H]1C(=O)N/C(=C\CCCCSC[C@H](N)C(=O)O)C(=O)O,-2.05 °C,-0.56 °C
CN(C)[C@H]1CCc2nc(NC(=O)c3cccc(Cn4cc(-c5ccc(C#N)cc5)cn4)c3)sc2C1,-1.88 °C,-2.75 °C
COc1ccccc1N1CCN(c2ncnc3c2cnn3-c2ccccc2)CC1,0.01 °C,0.1 °C
CCc1nc(-c2cccc(C)c2)c(-c2ccncc2)s1,0.55 °C,-3.01 °C
Cc1cn([C@H](C)CC#N)c(=O)c2cc(Cn3nc(C(F)F)cc3Cl)nn12,-1.08 °C,-1.23 °C
Cc1c(NC(=O)COc2ccc(Cl)cc2C(=O)c2cc(F)cc(C(F)(F)F)c2)ccc(C(=O)O)c1F,-0.11 °C and -0.42 °C,0.4 °C and 0.46 °C
C[C@H](CCC(=O)O)[C@H]1CC[C@H]2[C@@H]3[C@H](O)C[C@@H]4C[C@H](O)CC[C@]4(C)[C@H]3C[C@H](O)[C@]12C,-2.7 °C,-2.48 °C
O=C(O)c1cc(F)c2nc(N3[C@@H]4CC[C@H]3C[C@@H](OCc3c(-c5ccccc5OC(F)(F)F)noc3C3CC3)C4)sc2c1,-7.4 °C,-1.62 °C
CC(=O)N(CCN(C)C)c1ccc(N/C(=C2\C(=O)Nc3cc(Cl)ccc32)c2ccccc2)cn1,-1.57 °C,-4.13 °C
COc1cc(Nc2cnc(C#N)c(O[C@H](C)CN(C)C)n2)ncc1-c1cnn(C)c1,-1.55 °C,-2.76 °C
CCc1ccc(N(CC(C)C)S(=O)(=O)c2ccc(OCC3CCOCC3)c(CO)c2)cc1,-3.99 °C,-0.46 °C
N#CN1CC[C@@H](C(=O)Nc2nc3c(s2)CN(C(=O)CN=[N+]=[N-])CC3)C1,-1.95 °C,-0.82 °C
Cc1cn(CCN2CCN(c3ccccc3-c3cc(C#N)cc(C(=O)NCCCN4CCCC4)c3)CC2)c2ccccc12,-2.78 °C,-1.92 °C
CN1CCN(C(=O)c2ccc3cc2OCCOCCNc2ccn4ncc-3c4n2)CC1,0.71 °C,-0.01 °C
O=C(Nc1cc2cc[nH]c(=O)c2cc1Cl)[C@H]1CNC[C@@H]1c1cccnc1,-1.63 °C,-2.69 °C
Cc1cc2c(ncn2C2(C)CN(C(=O)c3ccn(CC4CCN([C@H]5C=CCCCC5)CC4)c3)C2)c(N)n1,-1.87 °C,-2.7 °C
O=C(NCc1ccc(F)cc1)C1CCN(S(=O)(=O)c2cc(Cl)cc(Cl)c2)CC1,-0.4 °C,0.44 °C
Cc1nc2cccnc2n2c(-c3cc([C@@]4(O)CCCOC4)ccc3Cl)nnc12,-1.99 °C,0.37 °C
Cn1nc(-c2ccc(C(N)=O)cc2)c2ccccc2c1=O,0.79 °C,0.31 °C
NCc1ccc(OCCCc2sc(-c3ccc4c(c3)/C(=N/Nc3nc5ccccc5s3)CCC4)nc2C(=O)O)cc1,-11 °C,-0.58 °C
CCOc1ccc(S(=O)(=O)Nc2ccc(Cl)cc2C#Cc2cnc(C(=O)O)cc2OC)c2ncccc12,-1.6 °C,0.27 °C
O=C(CCCN1CCC(O)(c2ccc(Cl)cc2)CC1)c1ccc(F)cc1,-3.1 °C,-2.64 °C
COc1ccc(Br)cc1S(=O)(=O)NC(=O)/C=C/c1cc(Cl)ccc1Cc1ccc2ccccc2c1,-4.74 °C,-0.55 °C
Nc1ncnc2c1c(COc1cccc(Cl)c1)nn2C1CCOCC1,-0.35 °C,-2.38 °C
CCn1c(=O)c2c(C)c(C(=O)N3CCC(O)CC3)sc2n(CCC(F)(F)F)c1=O,-12.7 °C,0.23 °C

SMILES,ΔTm [1],ΔTm [2]
CCS(=O)(=O)Nc1cccc(Oc2cc(F)cc(Nc3ccc(I)cc3F)c2NS(=O)(=O)C2CC2)c1,-2.86 °C,3.45 °C
O=C(O)c1cccc(C2=C(c3cc(Cl)ccc3OCc3ccc(F)cc3F)CCC2)n1,-0.65 °C,-2.91 °C
CN1CCC(C#N)(NC(=O)[C@@H](NC(=O)N2CCOCC2)C(C)(C)C)CC1,0.17 °C,0.14 °C
Cc1cc2c(-c3ccco3)cnc(N[C@@H]3CCN(C)C[C@H]3C(=O)NC3CCCCC3)c2[nH]c1=O,13.3 °C,-4.37 °C
COc1cc(-c2cncc(-c3cnn(C4CCNCC4)c3)c2)cc(OC)c1OC,0.84 °C,-1.81 °C
NC1(c2ccc(-c3nc4c(O)ccnn4c3-c3ccccc3)cc2)CCC1,-0.63 °C,-1.89 °C
C=C(F)C(=O)N1CCN(c2nc(OC[C@@H]3CCCN3C)nc3c2CCN(c2cccc4cccc(Cl)c24)C3)C[C@@H]1CC#N,0.05 °C,-0.78 °C
Cc1nc(Nc2cnn(C3CCNCC3)c2)nc2c1N(C)C(=O)c1cc3ccccc3cc1N2C,-2.15 °C,-2.83 °C
Cn1c(C2(NC(=O)c3ccc4c(C5CCCC5)c(-c5ncc(Br)cn5)n(C)c4c3)CCC2)nc2ccc(/C=C/C(=O)O)cc21,0 °C and -4.93 °C,0.68 °C and -0.65 °C
O=C1CN(c2ccccc2F)C(NCCN2CCOCC2)=C1c1nc2cc(Br)ccc2c(=O)[nH]1,-12.3 °C,0.25 °C
C[C@@H]1CN(CC(=O)N2CC(C)(C)c3nc(CO)c(Cc4ccc(F)cc4)cc32)[C@@H](CN2CCOC[C@H]2C)CN1,-1.96 °C,-0.43 °C
O=C(NCCS(=O)(=O)c1ccc(C(F)(F)F)cn1)c1ccc(Cl)cc1,-3.11 °C,-2.42 °C
Cn1cnc(Cn2ccc3ccc(CNCc4[nH]c5ccccc5c4[C@@H]4NC(=O)c5ccc(O)cc54)cc32)c1,-1.28 °C,0.32 °C
CC(C)(C)C(=O)NCc1ccc(Cl)c(C(=O)Nc2ncc[nH]2)c1,-0.82 °C,-0.67 °C
O=C(O)CCCCN(CCc1ccccc1OCc1ccc(CCc2ccccc2)cc1)Cc1ccc(C(=O)O)cc1,-0.88 °C,0.09 °C
Cc1nc2ccccc2c(-c2ccc3c4c(ccnc24)CCO3)c1[C@H](OC(C)(C)C)C(=O)O,-1.5 °C,0.24 °C
C=CC(=O)Nc1cccc(C)c1Nc1ncc2cc(-c3c(Cl)c(OC)cc(OC)c3Cl)ccc2n1,0.13 °C,0 °C
CN(C)C/C=C/C(=O)Nc1cccc(S(=O)(=O)N2CCC(NC(=O)c3n[nH]cc3NC(=O)c3c(Cl)cc(Cl)cc3Cl)CC2)c1,-1.08 °C,0.7 °C
O=C(Nc1ccccc1C(=O)O)c1cc(S(=O)(=O)c2ccccc2)ccc1Cl,2.09 °C,0.36 °C
CC(C)(O)CNC(=O)N1C(=O)N(c2cccc(C(F)(F)F)c2)C2=C(C(=O)CC2)[C@@H]1c1ccc(C#N)cc1,-0.6 °C,0.83 °C
COc1ccc2c(O[C@@H]3C[C@H]4C(=O)N[C@]5(C(=O)NS(=O)(=O)C6(C)CC6)CC5/C=C\CCCCC[C@H](NC(=O)c5ccn(C)n5)C(=O)N4C3)cc(OC(C)C)nc2c1C (stereo partly specified),1.29 °C,0.91 °C
COc1cc2ncnc(Nc3cccc(O)c3)c2cc1OC,0.18 °C,-0.88 °C
COc1ccccc1[C@@H]1CNCCC12CCN(C(=O)[C@](OC)(c1ccccc1)C(F)(F)F)CC2,-0.33 °C,0.2 °C
